# Source: PubChem BioAssay AID463173 (ICCB-Longwood Screening Facility, Harvard Medical School, 2010)
# Out of some 52,000 compounds screened, about 4,300 (8.3%) were called active. No stated cut-off is given here; in the data, active means survival mostly below about 52% (no sharp cut-off); inactive means mostly above about 56%. The entries come from a sample that favours actives as a whole.
# System: DeltatarO mutant
# Assay: growth inhibition of S. aureus wild type versus tarO mutant, primary screen, teichoic acid synthesis inhibitors, RN4220, OD600 (AID 463173)
# Details: OD600, 18 h, active compounds read low, concentration not given here
row,SMILES,survival
1,CN1CCN(c2oc(-c3ccc(COc4ccccc4)o3)nc2C#N)CC1,41% (active)
2,CN1CCN(Cc2cn3ccccc3n2)CC1,104% (inactive)
3,Cc1cccc(-n2c(/C=C/c3c[nH]c4ccccc34)nc3ccccc3c2=O)c1,26% (active)
4,Cc1ccccc1-n1c(/C=C/c2ccc(N(C)C)cc2)nc2ccccc2c1=O,8% (active)
5,CCc1ccc(OCC(=O)N2CCN(CCc3ccncc3)CC2)cc1,98% (inactive)
6,CCC(C)c1c(O)[nH]c(=S)[nH]c1=O (stereo not drawn),82% (inactive)
7,O=C1NC(=S)NC(=O)C1C1CCCCC1,74% (inactive)
8,CC(C)c1ccc(OCC(=O)N2CCN(CCc3ccccn3)CC2)cc1,66% (inactive)
9,Cc1ccc(-n2nc(C)c3c2NC(=O)CSC3c2ccc(O)cc2)cc1Cl (stereo not drawn),73% (inactive)
10,CCOc1ccccc1CN(CCc1ccc2c(c1)OCO2)Cc1ccc(CC)cc1,111% (inactive)
11,CCC(C)N1CCN(Cc2cc(OC)c(OC)cc2OC)CC1 (stereo not drawn),108% (inactive)
12,Cc1ccc(-n2c(/C=C/c3cc(Br)cs3)nc3ccccc3c2=O)cc1C,71% (inactive)
13,CSc1ccc(CN2CCN(C(=O)COc3cccc(C)c3)CC2)cc1,84% (inactive)
14,COc1ccccc1CN1CCN(C(=O)COc2cccc(C)c2)CC1,162% (inactive)
15,Cc1ccccc1-c1nc(CN2C(=O)CN=C(c3ccccc3)c3ccccc32)c(C)o1,-1% (active)
16,COc1ccc(OC)c(NC(=O)Cn2cc(C(=O)c3ccccc3)c3ccccc32)c1,59% (inactive)
17,OC1(c2cccc(F)c2)CC2CCC(C1)N2Cc1nnnn1CCc1ccccc1 (stereo not drawn),85% (inactive)
18,Cc1ccc(OCC(=O)N2CCN(Cc3ccc(F)cc3)CC2)cc1,156% (inactive)
19,Cc1cc(C=C(C#N)C#N)c(C)n1C1CCCC1,64% (inactive)
20,N#CSCC(=O)N1c2ccccc2CCc2ccccc21,3% (active)
21,O=C(Nc1ccc(F)c(Cl)c1)N(Cc1ccc2c(c1)OCO2)C1CCN(Cc2ccccc2)CC1,68% (inactive)
22,CC1=CC(=O)C2=C(C)CC(O)C3C(C)C(=O)OC3C12 (stereo not drawn),100% (inactive)
23,O=C(COc1cccc(Cl)c1)N1CCN(CCc2ccncc2)CC1,47% (active)
24,CC1CC(=O)C2CCCCC2N1 (stereo not drawn),84% (inactive)
25,Cc1oc(-c2ccccc2Cl)nc1CN1C(=O)CN=C(c2ccccc2)c2cc(Cl)ccc21,77% (inactive)

row,SMILES,survival
1,CCSc1nnc(NC(=O)c2cccn(Cc3ccc(Cl)cc3)c2=O)s1,73% (inactive)
2,Cc1cc(-n2c(/C=C/c3cccs3)nc3ccccc3c2=O)ccc1Br,104% (inactive)
3,O=C(COc1ccc(Br)cc1)Nc1ccc(Cl)cc1C(=O)c1ccccc1,83% (inactive)
4,Nc1c(C(=O)Nc2ccc(F)c(Cl)c2)sc2nc3c(cc12)N1CCC3CC1,65% (inactive)
5,COC1=CC23CCN(C)C(Cc4ccc(OC)c(O)c42)C3=CC1=O (stereo not drawn),84% (inactive)
6,OC1CCNC2CCCCC12 (stereo not drawn),94% (inactive)
7,COc1ccc(OCC(=O)N2CCN(CCc3ccncc3)CC2)cc1,82% (inactive)
8,Cc1c(/C(CC(C)C)=N/O)c2ccccc2n1C,79% (inactive)
9,O=c1c2ccccc2nc(/C=C/c2ccccc2)n1-c1ccccc1F,69% (inactive)
10,Cc1cccc(C)c1OCC(=O)Nc1ccc(Cl)cc1C(=O)c1ccccc1,17% (active)
11,CCCC1=Nc2cc(C(=O)NC3CCC(C)CC3)ccc2Sc2ccccc21 (stereo not drawn),39% (active)
12,CCN1CCN(Cc2nnnn2C(C)(C)C)CC1,100% (inactive)
13,Cc1cc(C)cc(OCC(=O)Nc2ccc(Cl)cc2C(=O)c2ccccc2)c1,82% (inactive)
14,O=c1c2ccccc2nc(/C=C/c2ccccc2F)n1-c1cccc(O)c1,2% (active)
15,Cc1ccc(-n2c(/C=C/c3ccc(Br)s3)nc3ccccc3c2=O)cc1C,90% (inactive)
16,O=C(COc1ccc2ccccc2c1)N1CCN(Cc2ccncc2)CC1,67% (inactive)
17,Cc1c(C(c2ccc(F)cc2)c2c(O)c3ccccc3oc2=O)c(=O)n(-c2ccccc2)n1C (stereo not drawn),89% (inactive)
18,O=C1NC(=O)C(=Cc2ccc(N3CCOCC3)cc2)C(=O)N1,80% (inactive)
19,Cc1oc(-c2ccc(Cl)cc2)nc1CN1C(=O)CN=C(c2ccccc2)c2ccccc21,49% (inactive)
20,COc1cc(/C=C/c2nc3ccccc3c(=O)n2-c2ccc(Br)c(C)c2)ccc1O,71% (inactive)
21,O=S1(=O)N(Cc2ccccc2)CCCN1Cc1ccc(F)cc1Cl,87% (inactive)
22,COc1ccc(C(=O)Nc2ccc(Cl)cc2C(=O)c2ccccc2)c(OC)c1,2% (active)
23,O=C(Nc1ccc2c(c1)OCCO2)c1cccn(Cc2cccc([N+](=O)[O-])c2)c1=O,94% (inactive)
24,O=C(c1ccc2c(c1)N(Cc1ccc(F)cc1Cl)C(=O)c1ccccc1S2)N1CCC2(CC1)OCCO2,101% (inactive)
25,CC(c1ccccc1)n1cncc1C(=O)N1CCCC1=O (stereo not drawn),87% (inactive)

row,SMILES,survival
1,CC(N)Cc1cn(Cc2ccccc2)c2ccccc12 (stereo not drawn),112% (inactive)
2,Cc1ccc(-c2nc(CN3C(=O)CN=C(c4ccccc4)c4ccccc43)c(C)o2)cc1,49% (inactive)
3,COc1ccc(C2CC(=O)Oc3c2c(=O)oc2ccccc32)c(OC)c1OC (stereo not drawn),75% (inactive)
4,CN1C(=O)C(Cc2nc3ccccc3c(=O)n2-c2ccccc2)c2ccccc21 (stereo not drawn),85% (inactive)
5,Cc1cccc(-n2c(/C=C\c3cccc(Br)c3)nc3ccccc3c2=O)c1,113% (inactive)
6,Cc1ccc(Cn2cccc(C(=O)Nc3ccc4c(c3)OCO4)c2=O)cc1,75% (inactive)
7,COc1ccc(C(c2c(O)c3ccccc3oc2=O)c2c(C)n(C)n(-c3ccccc3)c2=O)cc1 (stereo not drawn),57% (inactive)
8,COc1cccc(-n2c(/C=C/c3ccccc3O)nc3ccccc3c2=O)c1,4% (active)
9,CCOc1ccc(CN(CCc2ccc3c(c2)OCO3)Cc2cc(OC)ccc2O)cc1,62% (inactive)
10,CCc1ccc(-n2nc(C)c3c2NC(=O)CSC3c2ccccc2C)cc1 (stereo not drawn),57% (inactive)
11,CN1CCc2cc3c(c4c2C1Cc1ccccc1-4)OCO3 (stereo not drawn),12% (active)
12,CCOC(=O)c1ccc(NC(=O)CSc2nc3c(cc2C#N)N2CCC3CC2)cc1,76% (inactive)
13,CCc1ccc(-n2nc(C)c3c2NC(=O)CSC3c2ccc(OC)cc2OC)cc1 (stereo not drawn),60% (inactive)
14,N#Cc1cc(F)c(N2CCNCC2)cc1Cl,74% (inactive)
15,O=c1c2ccccc2nc(/C=C\c2ccc(F)cc2)n1-c1ccccc1F,94% (inactive)
16,Cc1ccc(Cn2cccc(C(=O)Nc3nc4ccc(C)cc4s3)c2=O)cc1,117% (inactive)
17,O=c1c2ccccc2nc(/C=C\c2ccccc2F)n1-c1ccc(O)cc1,67% (inactive)
18,Cc1cc(C)cc(-n2c(/C=C/c3cccc(F)c3)nc3ccccc3c2=O)c1,83% (inactive)
19,Cc1nnc(NC(=O)c2cccn(Cc3ccccc3F)c2=O)s1,94% (inactive)
20,Nc1c(C(=O)Nc2ccc(Cl)cc2)sc2nc3c(cc12)N1CCC3CC1,55% (inactive)
21,COc1ccccc1C1SCC(=O)Nc2c1c(C)nn2-c1cccc(C)c1 (stereo not drawn),-1% (active)
22,Nc1c(C(=O)Nc2ccc(Cl)c(C(F)(F)F)c2)sc2nc3c(cc12)N1CCC3CC1,4% (active)
23,O=C(Nc1ccon1)c1cccn(Cc2cccc([N+](=O)[O-])c2)c1=O,102% (inactive)
24,CCCC12CN3CC(C)(CN(C1)C3c1c(C)[nH]c(=O)[nH]c1=O)C2=O (stereo not drawn),81% (inactive)
25,Cc1ccc(OCC(=O)N2CCN(CCc3ccncc3)CC2)cc1C,53% (inactive)

row,SMILES,survival
1,COc1cc(OC)cc(C(=O)Nc2ccc(Cl)cc2C(=O)c2ccccc2Cl)c1,171% (inactive)
2,Nc1c(C(=O)Nc2cccc(Br)c2)sc2nc3c(cc12)N1CCC3CC1,40% (active)
3,Cc1ccc2c(c1)C(Cc1nc3ccccc3c(=O)n1-c1ccc(Br)cc1)C(=O)N2 (stereo not drawn),73% (inactive)
4,CC(C)C(=O)N1N=C(c2cccnc2)CC1(O)C(F)(F)F (stereo not drawn),66% (inactive)
5,O=C(COc1ccccc1)N1CCN(CC(O)COc2ccccc2)CC1 (stereo not drawn),68% (inactive)
6,Cc1cccc(-n2c(/C=C/c3cn(C)c4ccccc34)nc3ccccc3c2=O)c1,21% (active)
7,O=S1(=O)CC2(N3CCOCC3)CCCCC21 (stereo not drawn),84% (inactive)
8,O=C(COc1ccccc1Cl)N1CCN(CCc2ccccn2)CC1,110% (inactive)
9,CCN(CC)CCSc1nc2ccccc2c(=O)n1-c1ccc(Cl)cc1,148% (inactive)
10,N#Cc1cc2c(nc1SCC(=O)Nc1ccc(Cl)c(C(F)(F)F)c1)C1CCN2CC1,-1% (active)
11,COc1ccccc1NC(=O)N(Cc1ccc2c(c1)OCO2)C1CCN(Cc2ccccc2)CC1,88% (inactive)
12,O=C(COc1ccccc1[N+](=O)[O-])N1CCN(CCc2ccncc2)CC1,90% (inactive)
13,CC1CN2CCC3=C(CCCC3)C2(C)C1 (stereo not drawn),77% (inactive)
14,O=C1CC(=O)N(C2CCCCC2)C(=O)N1,77% (inactive)
15,Cn1cc(/C=C/c2nc3ccccc3c(=O)n2-c2ccccc2)c2ccccc21,77% (inactive)
16,COc1ccc(CN2CCN(C(=O)COc3ccccc3)CC2)c(OC)c1,184% (inactive)
17,Cc1ccc(NC(=O)N(Cc2ccc3c(c2)OCO3)C2CCN(Cc3ccccc3)CC2)cc1C,17% (active)
18,COc1ccc2c(c1OC)C(=O)OC2C1c2cc3c(cc2CCN1C)OCO3 (stereo not drawn),69% (inactive)
19,O=C(COc1ccc(Cl)cc1)Nc1ccc(Cl)cc1C(=O)c1ccccc1,83% (inactive)
20,CN1CCc2nc3sc4c(=O)[nH]c(=O)[nH]c4c3cc2C1,79% (inactive)
21,O=C1CC(c2cccnc2)Nc2ccc3ccccc3c21 (stereo not drawn),86% (inactive)
22,CCOC(=O)C1=C(C)OC(N)=C(C#N)C12C(=O)N1c3c(cccc32)C(C)CC1(C)C (stereo not drawn),51% (inactive)
23,COc1ccc(C=C2C(=O)NC(=S)NC2=O)cc1,96% (inactive)
